Test results reported in PubChem BioAssay (EPA / NIEHS).
Records with an inconclusive call do not appear. Active and inactive are the calls of the source. The calls were made as follows, unless noted: active = hit-call score of the fitted dose curve at least 0.9, where 1 is the maximum; inconclusive = response in the unintended direction; inactive = score below 0.9.

Experiments:
[1] = target: Nucleoli Translocation, AR (gene 367) (UniProt P10275); test: UPITT_HCI_U2OS_AR_TIF2_Nucleoli_Antagonist: University of Pittsburgh U2OS Androgen Receptor-Transcriptional Intermediary Factor 2 (AR-TIF2) Antagonism High Content Imaging Assay for Nucleoli Translocation (AID 2283997)
In short: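 An antagonist-mode imaging screen: engineered U2OS (AR-RFP, TIF2-GFP) exposed to 20 uM compound, 0.2% DMSO. Activity reflects nucleolar red fluorescence change relative to DHT baseline.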

[2] = target: Nucleoli Translocation, AR (gene 367) (UniProt P10275); test: UPITT_HCI_U2OS_AR_TIF2_Nucleoli_Agonist: University of Pittsburgh U2OS Androgen Receptor-Transcriptional Intermediary Factor 2 (AR-TIF2) Agonism High Content Imaging Assay for Nucleoli Translocation (AID 2283998)
In short: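 U2OS cells expressing RFP-tagged human AR and GFP-tagged TIF2; red fluorescence in nucleoli quantified by high-content imaging. Primary screen at 20 uM final (0.2% DMSO); concentration-response 0.195–50 uM (0.5% DMSO), fitted upward versus DMSO.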

[3] = target: Ratio of Nucleoli Translocation and Cytoplasm, AR (gene 367) (UniProt P10275); test: UPITT_HCI_U2OS_AR_TIF2_Nucleoli_Cytoplasm_Ratio_Agonist: University of Pittsburgh U2OS Androgen Receptor-Transcriptional Intermediary Factor 2 (AR-TIF2) Agonism High Content Imaging Assay for Ratio of Nucleoli Translocation and Cytoplasm (AID 2284000);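 also: hits raise the red nucleolar to cytoplasm ratio above vehicle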
In short: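 Primary screen at 20 uM final (0.2% DMSO), then triplicate confirmation and dose-response from 0.195 to 50 uM final (0.5% DMSO). Cells: U2OS with AR-RFP and TIF2-GFP. Endpoint is the nucleoli/cytoplasm red-fluorescence ratio, gain-of-signal vs DMSO.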

[4] = CCTE_Harrill_HTTr_Viability_MCF7: CCTE's 6-hour Cell Viability Assessment for the High-Throughput Transcriptomics (HTTr) Platform, in MCF-7 cells cultured in DMEM + 10% fetal bovine serum, Harrill Lab (AID 2284010; active = hit-call score of the fitted dose curve at least 0.9, where 1 is the maximum; inactive = score below 0.9)
In short: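 Eight-point concentration series, six-hour exposure. Propidium iodide exclusion imaged to assess membrane integrity as a cytotoxicity readout; bidirectional fitting was done with DMSO as negative control and activity baseline.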

[5] = CCTE_Harrill_HTTr_Apoptosis_MCF7: CCTE's 6-hour Apoptosis Assessment for the High-Throughput Transcriptomics (HTTr) Platform, in MCF-7 cells cultured in DMEM + 10% fetal bovine serum, Harrill Lab (AID 2284011; active = hit-call score of the fitted dose curve at least 0.9, where 1 is the maximum; inactive = score below 0.9)
In short: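 MCF-7 cells in DMEM + 10% FBS exposed 6 h to chemicals over an eight-point dilution series. Caspase-3/7 activation imaged by high-content CellEvent Green staining; fitted bidirectionally versus DMSO.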

[6] = CCTE_Harrill_HTTr_CellCount_MCF7: CCTE's Cell Proliferation Assessment for the High-Throughput Transcriptomics (HTTr) Platform, Harrill Lab (AID 2284012);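 also: count of Hoechst-stained nuclei per well by high-content imaging in MCF-7 cells; cells exposed to compound for six hours; intended direction is loss of nuclei count meaning fewer cells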
In short: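 For this full-screen endpoint, MCF-7 cultures received eight compound dilutions for six hours. Well nuclei counts from Hoechst imaging were analyzed relative to DMSO.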

[7] = target: Ratio of Nucleoli Translocation and Cytoplasm, AR (gene 367) (UniProt P10275); test: UPITT_HCI_U2OS_AR_TIF2_Nucleoli_Cytoplasm_Ratio_Antagonist: University of Pittsburgh U2OS Androgen Receptor-Transcriptional Intermediary Factor 2 (AR-TIF2) Antagonism High Content Imaging Assay for Ratio of Nucleoli Translocation and Cytoplasm (AID 2283999);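 also: antagonists lower the DHT-driven ratio of nucleolar to cytoplasmic red signal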
In short: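 This antagonist-mode endpoint tracks AR-RFP localisation, the nucleolus-to-cytoplasm intensity ratio, in TIF2-GFP-coexpressing U2OS cells. DMSO stays at or below 0.5%; testing spans 20 uM single-dose and 0.195–50 uM series, with DHT setting the activity baseline.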

Measured: outcome

Sequence of Nucleoli Translocation, AR (gene 367) (P10275 whole entry, looked up): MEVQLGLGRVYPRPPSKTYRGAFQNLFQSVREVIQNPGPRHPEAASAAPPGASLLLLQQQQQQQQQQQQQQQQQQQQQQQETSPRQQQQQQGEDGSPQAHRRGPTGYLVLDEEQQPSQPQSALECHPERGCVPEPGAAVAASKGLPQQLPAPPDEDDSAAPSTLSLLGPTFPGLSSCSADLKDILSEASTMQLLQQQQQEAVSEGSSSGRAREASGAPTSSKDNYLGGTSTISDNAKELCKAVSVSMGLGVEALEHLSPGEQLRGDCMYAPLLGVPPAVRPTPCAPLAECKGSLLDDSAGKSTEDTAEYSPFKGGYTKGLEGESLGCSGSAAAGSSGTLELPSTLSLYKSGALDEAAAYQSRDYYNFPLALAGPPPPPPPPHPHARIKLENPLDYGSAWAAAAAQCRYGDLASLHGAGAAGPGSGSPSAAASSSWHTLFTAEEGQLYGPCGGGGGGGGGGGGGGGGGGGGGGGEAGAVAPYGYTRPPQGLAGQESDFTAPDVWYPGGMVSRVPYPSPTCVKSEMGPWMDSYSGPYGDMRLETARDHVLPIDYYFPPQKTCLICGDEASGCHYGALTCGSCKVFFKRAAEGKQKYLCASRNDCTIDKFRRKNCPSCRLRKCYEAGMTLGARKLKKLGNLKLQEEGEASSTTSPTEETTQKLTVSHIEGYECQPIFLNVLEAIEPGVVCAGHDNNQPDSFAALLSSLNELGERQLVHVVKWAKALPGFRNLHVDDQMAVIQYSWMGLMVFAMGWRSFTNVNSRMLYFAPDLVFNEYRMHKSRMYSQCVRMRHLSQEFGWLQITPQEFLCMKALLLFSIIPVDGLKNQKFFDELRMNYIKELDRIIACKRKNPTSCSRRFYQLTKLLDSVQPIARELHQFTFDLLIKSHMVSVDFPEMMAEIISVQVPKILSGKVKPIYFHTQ
Sequence of Ratio of Nucleoli Translocation and Cytoplasm, AR (gene 367) (P10275 whole entry, looked up): as above

O=c1[nH]c2c(c(=O)n1C1CCCCC1)CCC2
inactive: [1] | [2] | [3] | [4] | [5] | [6]

O=S1OC[C@@H]2[C@H](CO1)[C@]1(Cl)C(Cl)=C(Cl)[C@]2(Cl)C1(Cl)Cl (stereo partly specified)
inactive: [1] | [2] | [7] | [3] | [4] | [5] | [6]

Cc1cc(N)ccc1N
inactive: [4] | [5] | [6]
